Assay results taken from PubChem BioAssay (NCI).
The panel holds about 83,000 compounds, 20% with a hit somewhere; the sample as a whole holds those more often.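 Cell lines were cultured in 96-well plates, exposed to a single compound concentration, and assessed for percent growth 48 hours later.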 Values without a mark were called inactive. Calls of active or inactive are those of the source. The calls were made as follows: active = growth percent below 10; inactive = the rest.

Tested on: HL-60(TB) leukemia
Assay: NCI-60 one-dose screen, 48 h (100 = growth as untreated, 0 = no growth, -100 = all killed)
Details: 10 µM unless noted

Row | Structure (SMILES) | growth
1 | O=[N+]([O-])c1cnc(Sc2ccncn2)s1 | -20.2% (active)
2 | Cc1ccccc1/C=C/C(=O)c1cccc(OCCCCOc2cccc(C(=O)/C=C/c3ccccc3C)c2)c1 | 81.8%
3 | COc1ccccc1/C=N\NC(=S)Nc1ccc(F)cc1 | 94.5%
4 | CC(=O)OC[C@]12CC[C@@H]([C@@H](C)c3nnc(-c4ccncc4)o3)[C@@H]1[C@H]1CC[C@@H]3[C@@]4(C)CC[C@H](OC(C)=O)C(C)(C)[C@@H]4CC[C@@]3(C)[C@]1(C)CC2 | 61.1%
5 | O=S(=O)(NCCCNc1nccc(-c2c(-c3ccc(F)cc3)nc3sccn23)n1)c1ccc(F)cc1 | 35.5%
6 | COc1ccc(/C=N\Nc2nc(SCC(C)C)nc(-c3ccc(OC)cc3)c2C#N)cc1 | 35.8%
7 | C/C(=C(\c1ccc(OCCN2CCCCCC2)cc1)c1ccc(OC(=O)Cc2ccccc2)cc1)c1ccc(Cl)cc1 | -60% (active)
8 | CCCCc1nc(Cl)c(CO)n1Cc1ccc(-c2ccccc2-c2nn[nH]n2)cc1 | 110%
9 | O=S(=O)(Oc1ccc(Br)cc1)c1ccc(Cl)cc1 | 85.3%
10 | CCCN(CCC)c1ccc(/C=C/c2ccc3cc(OCC)ccc3n2)cc1 | 54.3%
11 | CCOc1cccc2c(NC(C)CCCN(CC)CC)c(C)cnc12 (stereo unspecified) | 105%
12 | COc1ccc(-c2nsc3c2NC(=O)CC3c2cccc(F)c2)cc1 (stereo unspecified) | 39.2%
13 | COc1ccc(/C(C)=C(\c2ccc(Cl)cc2)c2ccc(OCCCN(C)C)cc2)cc1F | 66.2%
14 | COCCOCCOCc1n(Cc2ccc3ccccc3n2)c2ccccc2[n+]1Cc1ccc2ccccc2c1 | -68% (active)
15 | COc1ccc2[nH]c(-c3ccc(Cl)cc3)cc(=O)c2c1 | 75.7%
16 | CC(C)(C)OC(=O)N1CCc2c(sc3ncnc(N/N=C/c4ccc(Br)cc4)c23)C1 | 83.1%
17 | CC(=O)c1ccc(NCn2nc(-c3ccc(Cl)cc3)oc2=S)cc1 | 88.9%
18 | O=c1c2c3c(sc2n2c(-c4cn(-c5ccccc5)nc4-c4ccc(Cl)cc4)nnc2n1Cc1ccccc1)CCCC3 | 102%
19 | CN(C)CC1CCCCCC(CN(C)C)C1=O (stereo unspecified) | 26%
20 | Cn1nc(CC#N)c2c(=N)n(N)cnc21 | 84.4%
21 | COc1ccc(/C=C/C(=O)c2ccc(Nc3ncnc4ccccc34)cc2)cc1OC | 75.6%
22 | Cc1nc2sc(C(=O)Nc3cccc(Cl)c3C)c(N)c2cc1C(C)O (stereo unspecified) | -18.7% (active)
23 | Cc1cc(=O)cc(C)n1-c1ccccc1 | 103%
24 | COc1ccc(/C=C2\NC(=O)NC2=O)cc1O | 102%
25 | CN1/C(=C\C=C\C2=[N+](C)c3ccccc3C2(C)C)C(C)(C)c2ccccc21 | -22.5% (active)
26 | C=C(C)[C@@H]1CC[C@]2(C(=O)NC3CCCCC3)CC[C@]3(C)[C@H](CC[C@@H]4[C@@]5(C)CCCNC(C)(C)[C@@H]5CC[C@]43C)[C@@H]12 | 23.7%
